Test results: PubChem BioAssay (Tox21)
Where “and” joins values, the source holds several entries; their conditions need not be identical. Equal values may be shown once. The source holds several records for some structures; these can differ, active in one and inactive in another. Calls of active or inactive are those of the source. Where a call stands in place of a potency, no number is given. Unless noted, calls come from the whole dose curve; as a rule, active = well fitted curve in the direction sought with a large enough effect in the repeat runs; inconclusive = weak or mixed curves; inactive = no such curve, though single readings can be large; an effect the other way counts as inactive or inconclusive.

What was measured:
[1] = qHTS assay to identify small molecule antagonists of the thyroid receptor (TR) signaling pathway - cell viability counter screen (AID 743064); note: nearly all actives have a fitted effect of over 50% in size; note: potency is the fitted concentration of half-maximal effect
In short: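 CellTiter-Fluor readout, 30 min at 37 °C/5% CO2, following 23.5 h incubation of GH3.TRE-Luc cells with test compound and 1 nM T3 (final).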

[2] = qHTS assay to identify small molecule antagonists of the thyroid receptor (TR) signaling pathway (AID 743065); note: nearly all actives have a fitted effect of over 55% in size; note: potency is the fitted concentration of half-maximal effect
In short: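 GH3.TRE-Luc rat pituitary cells (two TREs driving luciferase) were dosed with compound, then stimulated with 1 nM T3 (final) for 23.5 h at 37 C. ONE-Glo luminescence was the read-out, with CellTiter-Fluor fluorescence as the cytotoxicity counter-screen.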

[3] = system: thyroid hormone receptor (rat, GH3 cells); experiment: qHTS assay to identify small molecule agonists of the thyroid receptor (TR) signaling pathway (AID 743066; calls by dose curve)
[4] = target: Estrogen receptor (Homo sapiens) (UniProt P03372); experiment: qHTS assay to identify small molecule agonists of the estrogen receptor alpha (ER-alpha) signaling pathway (AID 743075; calls by dose curve;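 note: HEK293 GripTite cells with ER-alpha and UAS-driven beta-lactamase reporter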; note: potency is the fitted concentration of half-maximal effect)
Chain of Estrogen receptor (Homo sapiens) (P03372 whole entry, looked up): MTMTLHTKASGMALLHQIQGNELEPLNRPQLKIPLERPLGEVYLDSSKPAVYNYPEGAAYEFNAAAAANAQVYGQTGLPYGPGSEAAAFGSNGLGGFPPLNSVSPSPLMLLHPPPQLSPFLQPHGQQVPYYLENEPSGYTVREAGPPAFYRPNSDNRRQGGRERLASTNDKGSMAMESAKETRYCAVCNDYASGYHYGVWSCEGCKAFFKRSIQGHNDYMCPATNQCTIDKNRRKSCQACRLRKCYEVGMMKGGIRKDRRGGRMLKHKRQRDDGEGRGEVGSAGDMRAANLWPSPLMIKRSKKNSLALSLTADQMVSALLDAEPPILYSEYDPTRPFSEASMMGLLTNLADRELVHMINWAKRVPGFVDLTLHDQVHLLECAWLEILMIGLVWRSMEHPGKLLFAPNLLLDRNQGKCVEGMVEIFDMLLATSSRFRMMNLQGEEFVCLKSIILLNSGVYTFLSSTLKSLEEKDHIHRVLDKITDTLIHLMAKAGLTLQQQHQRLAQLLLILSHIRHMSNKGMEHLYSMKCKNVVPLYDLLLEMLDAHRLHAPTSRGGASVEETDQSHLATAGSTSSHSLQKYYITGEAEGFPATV

[5] = target: Estrogen receptor (Homo sapiens) (UniProt P03372); experiment: qHTS assay to identify small molecule agonists of the estrogen receptor alpha (ER-alpha) signaling pathway using the BG1 cell line (AID 743079); note: nearly all actives have a fitted effect of over 20% in size; note: potency is the fitted concentration of half-maximal effect
[6] = qHTS assay to identify small molecule antagonists of the estrogen receptor alpha (ER-alpha) signaling pathway using the BG1 cell line (AID 743080; calls by dose curve;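 note: BG1 cells stimulated with 17beta-estradiol alongside compound; nearly all actives have a fitted effect of over 25% in size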; note: potency is the fitted concentration of half-maximal effect)
In short: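 Quantitative HTS on the Tox21 10K library: BG1 cells with endogenous ER-alpha and ERE-luciferase reporter, 17beta-estradiol stimulation, 21.5 h compound exposure, luminescence endpoint with parallel fluorescence cytotoxicity counter-read.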

Aromatase (Homo sapiens) = Aromatase (Homo sapiens) (UniProt P11511); experiment: qHTS assay to identify aromatase inhibitors (AID 743083); note: nearly all actives have a fitted effect of over 55% in size; note: potency is the fitted concentration of half-maximal effect
Chain of Aromatase (Homo sapiens) (P11511 whole entry, looked up): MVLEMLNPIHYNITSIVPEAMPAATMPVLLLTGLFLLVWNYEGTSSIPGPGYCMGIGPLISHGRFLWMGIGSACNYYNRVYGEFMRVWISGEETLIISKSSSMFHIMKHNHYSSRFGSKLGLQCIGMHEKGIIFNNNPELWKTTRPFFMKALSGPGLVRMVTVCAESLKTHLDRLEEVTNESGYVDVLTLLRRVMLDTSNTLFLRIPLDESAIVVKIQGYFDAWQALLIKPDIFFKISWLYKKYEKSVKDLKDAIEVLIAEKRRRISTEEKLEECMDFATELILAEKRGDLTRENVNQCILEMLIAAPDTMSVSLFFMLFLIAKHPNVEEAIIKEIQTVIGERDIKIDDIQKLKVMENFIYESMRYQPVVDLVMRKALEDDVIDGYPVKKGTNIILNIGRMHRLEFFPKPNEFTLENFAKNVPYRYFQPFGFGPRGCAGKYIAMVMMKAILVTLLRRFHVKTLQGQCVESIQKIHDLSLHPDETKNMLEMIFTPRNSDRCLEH

[7] = qHTS assay to identify small molecule antagonists of the estrogen receptor alpha (ER-alpha) signaling pathway - cell viability counter screen (AID 743074; calls by dose curve;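 note: HEK293 cells carrying ER-alpha-UAS-bla reporter stimulated with 17beta-estradiol; nearly all actives have a fitted effect of over 45% in size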; note: potency is the fitted concentration of half-maximal effect)
[8] = qHTS assay to identify small molecule antagonists of the estrogen receptor alpha (ER-alpha) signaling pathway using the BG1 cell line - cell viability counter screen (AID 743081);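 note: compound given together with 17beta-estradiol as the ER stimulus; nearly all actives have a fitted effect of over 45% in size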; note: potency is the fitted concentration of half-maximal effect
[9] = target: Estrogen receptor (Homo sapiens) (UniProt P03372); experiment: qHTS assay to identify small molecule antagonists of the estrogen receptor alpha (ER-alpha) signaling pathway (AID 743069; active = well fitted curve in the direction sought with a large enough effect in the signal ratio in the repeat runs, not every such curve was filed as active; inconclusive = weak or mixed curves, or effect the other way; inactive = no such curve, though single readings can be large or run the other way; the % refers to the signal ratio)
In short: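 Reporter cells (ER-alpha-bla, HEK293 background) are conditioned overnight in stripped-serum medium (2% charcoal-stripped FBS). Compound and 17beta-estradiol exposure runs 18 hr at 37C, 5% CO2.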

| SMILES | Potency [1] | Potency [2] | Potency [3] | Potency [4] | Potency [5] | Potency [6] | Potency (Aromatase (Homo sapiens)) | Potency [7] | Potency [8] | Potency [9] |
| --- | --- | --- | --- | --- | --- | --- | --- | --- | --- | --- |
| CCN1CCCC1CNC(=O)c1cc(S(=O)(=O)CC)c(N)cc1OC (centres undefined) | inactive | inactive | inactive | inactive | inactive | inactive | inactive |  |  |  |
| CCC(C)(C)C(=O)O[C@H]1C[C@@H](C)C=C2C=C[C@H](C)[C@H](CC[C@@H]3C[C@@H](O)CC(=O)O3)[C@H]21 | inactive |  | inactive | inactive | 12.7 µM (active) and inactive |  | inactive | inactive | inactive |  |
| CC(N)=O | inactive | inactive | inactive |  |  |  | inactive | inactive | inactive |  |
| c1ccc2n[nH]nc2c1 | inactive | inactive | inactive |  |  |  | inactive | inactive | inactive |  |
| Cc1cc(Cc2cc(C)cc(C(C)(C)C)c2O)c(O)c(C(C)(C)C)c1 | 15.4 µM (active) and 12.2 µM (active) | 6.89 µM (active) and 8.63 µM (active) | inactive |  |  |  | 30.8 µM (active) and 48.6 µM (active) | 22 µM (active) and 24.5 µM (active) | 68.9 µM (active) |  |
| CC(C)(C)c1ccc(O)c(C(C)(C)C)c1 | 27.2 µM (active) and 30.6 µM (active) | 30.5 µM (active) and 24.3 µM (active) |  |  |  | 48.6 µM (active) | 54.3 µM (active) and 54.5 µM (active) | 34.5 µM (active) and inactive | inactive | inactive |
| CC(=O)C1=C(C)[C@@H]2C[C@@]3(C1)[C@H](C)CC[C@H]3C2(C)C | 63.9 µM (active) and inactive |  | inactive | inactive | inactive | inactive | inactive | inactive | inactive | inactive |
| NC(Cc1ccc(Cl)cc1)C(=O)O (centres undefined) | inactive | inactive | inactive |  |  |  | inactive | inactive | inactive |  |
| Cc1cc(C(C)(C)C)c(O)c(C(C)(C)C)c1 | inactive | inactive | inactive |  |  |  | inactive | inactive | inactive |  |
| CC(=O)OCC1=C(C(=O)O)N2C(=O)[C@@H](NC(=O)Cc3cccs3)[C@H]2SC1 | inactive | inactive | inactive |  |  |  | inactive | inactive | inactive |  |
| c1cnc2cc3c(cc2n1)C1CNCC3C1 | inactive |  | inactive | inactive | inactive | inactive | inactive | inactive | inactive |  |
| CN(C)c1ccc2nc3ccc(=[N+](C)C)cc-3sc2c1 | 15 µM (active) and 26.2 µM (active) and 54.5 µM (active) |  | inactive |  |  |  |  | inactive | 18.8 µM (active) and 23.4 µM (active) and 54.5 µM (active) | inactive |
| CCC(CO)(CO)COCC(CC)(CO)CO | inactive | inactive | inactive |  |  |  | inactive |  | inactive |  |
| CCn1c2ccccc2c2cc(N)ccc21 | inactive |  | inactive | 48.5 µM [inconclusive] (active) and inactive | inactive | inactive | inactive | inactive | inactive |  |
| CCC(=O)/C=C/C1C(C)=CCCC1(C)C (centres undefined) | inactive | inactive | inactive |  |  |  | inactive | inactive | inactive |  |
| COC(=O)[C@H]1[C@H]2C[C@@H]3c4[nH]c5cc(OC)ccc5c4CCN3C[C@H]2C[C@@H](OC(=O)c2cc(OC)c(OC)c(OC)c2)[C@@H]1OC | 11.9 µM (active) and 24.3 µM (active) | 11.9 µM (active) and 21.6 µM (active) and 39.7 µM (active) |  |  |  |  | 16.8 µM (active) and 27.3 µM (active) and 56 µM (active) | inactive | inactive |  |
| CCc1ccc(C(c2ccc(CC)cc2)C(Cl)Cl)cc1 | inactive | inactive | inactive | inactive |  | inactive | inactive |  | inactive |  |
| O=C1CC2(CCCC2)CC(=O)N1CCCCN1CCN(c2ncccn2)CC1 | inactive |  | inactive |  |  |  |  | inactive | inactive |  |
| [Cl][In]([Cl])[Cl] | inactive |  | inactive | inactive |  | inactive | inactive | inactive | inactive | inactive |
| O=Nc1ccc(Nc2ccccc2)cc1 | 5.48 µM (active) and 6.86 µM (active) | 4.35 µM (active) and 5.45 µM (active) | inactive | 12.4 µM [inconclusive] (active) and 55 µM [activator] (active) | 68.6 µM (active) |  |  |  | inactive |  |
| COc1ccc(COC(C)=O)cc1 | inactive | inactive | inactive |  |  |  | inactive | inactive | inactive |  |
| Nc1nc(=S)c2[nH]cnc2[nH]1 | inactive | inactive | inactive | 19 µM [activator] (active) and inactive | 21.1 µM (active) and inactive | inactive and 750 nM (active) | inactive |  | inactive |  |
| OCCOCCN1CCN(C(c2ccccc2)c2ccc(Cl)cc2)CC1 (centres undefined) | 26.9 µM (active) | 23.7 µM (active) and 47.9 µM (active) | inactive |  |  |  | inactive | inactive | inactive |  |
| CNC1(C)C2CCC(C2)C1(C)C (centres undefined) | inactive | inactive | inactive |  |  |  | inactive | inactive | inactive |  |
| CC(C)(c1ccccc1)c1ccc(Nc2ccc(C(C)(C)c3ccccc3)cc2)cc1 | inactive | inactive | inactive | inactive | inactive | inactive | inactive |  | inactive |  |
| CC1=C(C=O)C(C)(C)CC=C1 | inactive | inactive | inactive |  |  |  | inactive | inactive | inactive |  |
| Oc1c(Cl)cc(Cl)c(Cl)c1Cc1c(O)c(Cl)cc(Cl)c1Cl | 26.6 µM (active) and 9.66 µM (active) and 24.3 µM (active) | 10.6 µM (active) and 2.43 µM (active) and 1.93 µM (active) | inactive |  |  |  | 10.6 µM (active) and 5.43 µM (active) and 6.11 µM (active) | 24.5 µM (active) and 4.9 µM (active) | inactive |  |
| CC[C@]1(O)C[C@@H]2CN(CCc3c([nH]c4ccccc34)[C@@](C(=O)OC)(c3cc4c(cc3OC)N(C)[C@H]3[C@@](O)(C(=O)OC)[C@H](OC(C)=O)[C@]5(CC)C=CCN6CC[C@]43[C@@H]65)C2)C1 | 188 nM (active) and 266 nM (active) | 75 nM (active) and 42.2 nM (active) |  |  |  | 3.35 µM (active) | 21.1 µM (active) |  | 15 µM (active) |  |
| CCCCCCCCCCCC[N+](C)(C)C | 17.2 µM (active) and 13.7 µM (active) and 15.4 µM (active) | 9.66 µM (active) and 6.86 µM (active) and 7.7 µM (active) |  |  |  |  | 24.3 µM (active) and 17.2 µM (active) and 21.7 µM (active) | inactive and 54.9 µM (active) | 60.9 µM (active) |  |
